In ChEMBL document CHEMBL4513216, “Probing the Open Global Health Chemical Diversity Library for Multistage-Active Starting Points for Next-Generation Antimalarials” (ACS Infect Dis, 2020):
In all, about 68,000 compounds went through this assay and about 2,700 (4%) showed an effect of 50% or more. For the sample, strong results were picked, then their nearest neighbours and some compounds at random.

system: Plasmodium berghei; assay: Screen against P. berghei liver stage (PbLuc), transformed with Luciferase, at 2uM; type: functional, HepG2; details: tested at 2 uM

SMILES	INHIBITION
O=S(=O)(NC1=NCN(CCc2cccs2)CN1)c1ccc(Br)cc1	50.67%
Cc1ccc(OCC2CCCN(C(=O)CN3CCOCC3)C2)cc1 (stereo unspecified)	38.67%
CC(C)c1nc(C2CCCN(C(=O)Cn3ccccc3=O)C2)no1 (stereo unspecified)	40.88%
Cc1oncc1C(=O)N1CC[C@H]2[C@H]1CCN2S(C)(=O)=O	15.36%
O=C(c1ccncc1F)N1CC[C@@H]2OC(COCC3CC3)CC[C@@H]21 (stereo partly specified)	27.08%
CNC(=O)c1cc2c(s1)CCN(C(=O)CCC1CCCN(C)C1)C2 (stereo unspecified)	-4.26%
CCC(C)NC(=O)c1cc(S(N)(=O)=O)c(Br)s1 (stereo unspecified)	-70.18%
Cc1cnc(-c2nc(-c3cccc(CN4CCOCC4)c3)no2)cn1	15.74%
CC(NC(=O)N1CCc2sccc2C1)c1nncn1C (stereo unspecified)	64.21%
CCc1[nH]c2c(CNC(=O)C3CCS(=O)(=O)CC3)cc(C)cc2c1C	13.65%
Cc1nn(C)c2c(N3CCN(C(=O)C(C)C)CC3)ncnc12	31.57%
CC(NC(=O)CSCC(N)=O)c1ccc(Oc2ccccc2)cc1 (stereo unspecified)	29.97%
CN(C)Cc1cnc2n1CCN(C(=O)NC1CCCC1)CC2	16.03%
CN(C)C1CCN(C(=O)c2cc(-c3ccn(C)n3)n3ccccc23)CC1	-40.37%
OC1(CNc2cccc(F)c2)CCNCC1	-14.66%
Fc1ccc(-c2n[nH]cc2CNCCn2cccn2)cc1	11.01%
Cn1ccnc1C(=O)N1CCOC(Cc2ccc(Cl)cc2)C1 (stereo unspecified)	43.23%
COc1nc2c(cc1C(=O)N1CC[C@H](CO)[C@@H](O)C1)CCC2	49.02%
Cn1ncc(C(=O)O)c1C(=O)Nc1nc2ccc(Br)cc2s1	3.27%
COc1cc(N2CCC3(CC2)CC(N2CCOCC2)CO3)ncn1 (stereo unspecified)	34.24%
Nc1ncc(-c2ccc(F)cc2)c(C2CCCNC2)n1 (stereo unspecified)	54.2%
COC[C@@H]1CC[C@H]2[C@H](CCN2S(=O)(=O)c2cccc(F)c2)O1	9.46%
NC(=O)c1cccc2nc([C@H]3CCN(Cc4ccccc4F)C3)[nH]c12	18.87%
COc1ccc(NC(=O)CN2CCS(=O)(=O)CC2)cn1	-9.39%
CCc1cnc(NC2CCc3c(ccc(=O)n3C)C2)nc1 (stereo unspecified)	-17.39%
CN(C)C(=O)CN1CCC2(COCc3cnc(-c4cccnc4)nc32)C1 (stereo unspecified)	-55.8%

SMILES	INHIBITION
CC(C)(C)CN1CC(COc2ccccc2)Oc2ccncc2S1(=O)=O (stereo unspecified)	14.96%
COc1ccc(SC(C)C(=O)N2CCC(O)CC2)cc1 (stereo unspecified)	-0.39%
CC(C)c1nnc2n1CCN(C(=O)CN1CCc3sccc3C1)C2	-9.3%
CCN1Cc2cc(F)ccc2N(C(C)=O)CCC1=O	-10.65%
CCCN1CCC(Cc2noc(-c3cc4cccnc4nc3C)n2)CC1	38.91%
O=C(NCc1n[nH]c2c1CCCCC2)c1cnn2c1CCCC2	-23.38%
Cc1cccc(-c2noc(C)c2C(=O)NC2CCCOC2)c1 (stereo unspecified)	-3.96%
Cc1nc(-c2ccccc2)sc1CNC1CCc2ncnn2C1 (stereo unspecified)	-21.39%
c1ccc([C@@H]2CN(Cc3cccnc3)C[C@H]2c2cc[nH]n2)cc1	50.94%
O=C(Cc1cccs1)NCC1(O)CCSCC1	52.85%
Cc1nnc(NCc2cccnc2N(C)C)c(C#N)c1C	53.03%
CCOc1ccccc1OC1CCN(C(=O)c2cnns2)CC1	73.34%
CSC(C)(C)CNC(=O)NCc1cccc(-n2cncn2)c1	54.29%
c1cnc(N2CCC3(CCCN(Cc4ccncc4)C3)CC2)nc1	4.89%
CCC1=NC(SCC(=O)c2ccccc2)c2cc(CC)sc2N1 (stereo unspecified)	63.79%
COc1ccc(C(=O)NCCCNc2ncccn2)cc1F	5.28%
CCCc1nnc2sc(CC3CN(Cc4ccccc4)CCO3)nn12 (stereo unspecified)	51.43%
CN(C)c1ccc(NC(=O)NCc2ccc(Cl)s2)cn1	17.62%
CCc1nsc(NC2CCCn3nc(COC)nc32)n1 (stereo unspecified)	-11.71%
COc1ccc(CCN2C(=O)O[C@@H]3CN(C4CCOCC4)C[C@@H]32)cc1	1.42%
CN(CCCN1CCCC1)[C@@H]1c2ccccc2C2(CCNCC2)[C@H]1O	9.18%
CCCn1cc(-c2cc(-c3ccoc3)c(C#N)c(N)n2)c(C)n1	61.28%
O=C(Cc1ccccc1Cl)N1CCN(CC(O)COCCO)CC1 (stereo unspecified)	-13.06%
CSc1ccc(NCC(=O)NC(=O)NCC(F)(F)F)cc1F	18.63%
N#Cc1cccc(CN2CCn3cc(Cn4cccn4)nc3C2)c1	21.42%
CSc1ccc(-c2noc(CN(Cc3ccccc3)C(C)C)n2)cc1	28.97%

SMILES	INHIBITION
Cc1noc(C(C)C)c1C(=O)NCCCN1CCNCC1	43.16%
O=C(CCC1CCN(C2CSCCSC2)CC1)NCC1CCCO1 (stereo unspecified)	-15.37%
CCc1n[nH]c(C2CN(Cc3nnc(C4CCC4)o3)CCO2)n1 (stereo unspecified)	-45.21%
c1ccc(CCN2CCCC2c2cccc(Nc3nccs3)n2)cc1 (stereo unspecified)	30.29%
O=C(NC1CC1)C1=CC2(CCN(CC3CC3)CC2)c2ccccc21	11.73%
CCN(C)c1ncnc2c1CCN(CC1CCOC1)CC2 (stereo unspecified)	26.76%
CCn1nc(C)c(CNC(=O)c2nnc3ccccc3n2)c1C	70.37%
CCOc1ncnc2c1CCN(C(=O)CN(C)C)CC2	19.49%
Nc1ncc(-c2ccc(C(F)(F)F)cc2)c(C2CCCNC2)n1 (stereo unspecified)	-10.58%
Cc1cccc(N2CC[C@H]3[C@H]2CCN3C(=O)c2cnn(C)c2)n1	3.56%
Cn1ccc(CS(=O)(=O)Cc2ccccc2)cc1=O	36.53%
Cc1cc2c(=O)n(CCSc3cnn[nH]3)cnc2s1	39.99%
CCC(C)(CNC(=O)Nc1nccs1)N1CCOCC1 (stereo unspecified)	21.24%
Cc1cc(C)cc(C(=O)NCCCNc2ncccn2)c1	29.13%
Cc1cnn(CC(C)NCc2ccc(OCc3cccnc3)cc2)c1 (stereo unspecified)	16.18%
Cc1csc(CCCNC(C)CC(=O)Nc2cccc(C)c2C)n1 (stereo unspecified)	-77.68%
N#CC1(NC(=O)COC(=O)Cn2cccn2)CCCC1	-40.04%
Cc1ccc2c(c1)C1(CCN(C(N)=O)CC1)CN2C(=O)N(C)C	-22.42%
Cn1cnnc1S(=O)(=O)C1CCN(S(=O)(=O)c2ccccc2F)CC1	-8.91%
Cc1noc(C)c1CN(C)C(=O)c1ccc(C(N)=O)nc1	17.31%
Cc1cc2nc(-c3cn(C4CCNCC4)nn3)[nH]c2cc1C	28.14%
CN1[C@H](CN2CCCC2)C[C@@H]2CN(C(=O)Cc3cccs3)CC[C@@H]21	10.62%
O=C(C1CCC2(CCN(Cc3cccnc3)CC2)CO1)N1CCCC1 (stereo unspecified)	-84.83%
COc1ccc2c(c1)CCCC2CC(=O)NCC(=O)O (stereo unspecified)	-35.22%
CN1C[C@H](O)C[C@H]1c1nc(-c2ccc3c(c2)OCO3)no1	45.22%
CC(C)CC(CCO)CNC(=O)N1CC(C)(C)C1(C)C (stereo unspecified)	-6.69%

SMILES	INHIBITION
CCCN(Cc1nccn1C)C(=O)C(CC)Nc1cccc(OC)c1 (stereo unspecified)	16.82%
COC(=O)[C@H]1CN(C(=O)NC(C)C)CCN1C(=O)C1CCCCC1	16.67%
O=C(CC1CCc2ccccc21)NC1(C(=O)O)CCOCC1 (stereo unspecified)	0.54%
CCc1nc(CC(=O)NCC2(C(N)=O)CCOCC2)cs1	55.36%
COc1cccc(CN2CCCC3(CCN(C(=O)N4CCCC4)C3)C2)c1 (stereo unspecified)	50.17%
COc1ccccc1N1CCN(C(=O)c2ccnc(N(C)C)c2)CC1	56.78%
CC(O)CN1CCN(C(=O)c2cnc(OC(C)C)c(Cl)c2)CC1 (stereo unspecified)	19.59%
CNC(=O)C1(CCCc2ccncc2)CCCN1 (stereo unspecified)	-0.51%
CC(C)CCN1C[C@@H]2C[C@H](C(=O)Nc3ccccc3)[C@H](C1)O2	73.15%
COc1ccc(C2CCCN2S(=O)(=O)c2cc(F)ccc2F)cc1 (stereo unspecified)	7.24%
O=C1CSC(c2ccc(Cl)cc2Cl)c2c(n(C3CCOCC3)[nH]c2=O)N1 (stereo unspecified)	5.47%
CN(C)C(=O)CN1C[C@H]2CC[C@@H](C1)N(Cc1c(Cl)cncc1Cl)C2	69.67%
Cc1nc2sccn2c1C(=O)N1CCc2[nH]cnc2C1	-13.03%
COCCN(C)C(=O)c1ccc2onc(-c3coc(C)n3)c2c1	32.04%
Cc1cnc(NCc2cnn(C)c2)nc1-c1cnn(C)c1	10.13%
Cn1ccc(C(=O)NC2CCC23CCN(C(=O)c2cnccn2)CC3)c1 (stereo unspecified)	-3.25%
CCC(CC)CNCC1(S(C)(=O)=O)CCOCC1	59.99%
CC(C)(C)CN1Cc2cc3c(cc2NCCC1=O)OCO3	-15.54%
CCSCc1ccnc(NC(=O)C2CCOC2)c1 (stereo unspecified)	51.27%
CC(Cn1ccnc1)NC(=O)N1CCN(Cc2cccnc2)CC1 (stereo unspecified)	-36.13%
CN(Cc1cccc(F)c1)C(=O)CN1CCCCC1Cn1cncn1 (stereo unspecified)	3.3%
COc1ccc(CN(C)c2ncc(S(N)(=O)=O)s2)c(OC)c1	67.36%
CC(O)CN1CCC(CN(C)Cc2ccc(C#N)cc2)CC1 (stereo unspecified)	-3.99%
